# Experimental data: PubChem BioAssay (NCI)
# This is part of a sample that, as a whole, favours compounds with a hit. Of some 83,000 tested, about 20% had one in any assay.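 Activity criterion: percent growth below 10, measured after cells in 96-well plates were exposed to a single compound concentration for 48 hours.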 The source made the active and inactive calls.
# System: HL-60(TB) leukemia
# Assay: NCI-60 one-dose screen, 48 h (100 = growth as untreated, 0 = no growth, -100 = all killed)
# Conditions: 10 µM unless noted
row,SMILES,growth
1,Cc1csc(NC(c2ccccc2)c2c(C)nc3ccccn23)n1 (stereo not given),111% (inactive)
2,CCCc1cccc(CCC)c1NC(=O)Nc1cc(Cl)cc(Cl)c1,101% (inactive)
3,O=C(CCN1CCCC1)Nc1ccc2c(NCCc3ccccc3)c3ccccc3nc2c1,-58% (active)
4,CC(C)CC(NC(=O)C(CCCN=C(N)N)NC(=O)OCc1ccccc1)C(=O)NC(CNC(=O)/C=C/c1ccccc1)C(C)C (stereo not given),102% (inactive)
5,COC(=O)[C@]12CC[C@@H](C)[C@H](C)[C@@H]1C1=CC[C@@H]3[C@@]4(C)C[C@@H](O)[C@H](O)[C@@](C)(CO)C4=CC[C@@]3(C)[C@]1(C)CC2,-28% (active)
6,COc1ccc2nc(N=Nc3c(O)ccc4ccccc34)sc2c1,4.48% (active)
7,O=C(Cc1ccc(/C=C/C(=O)c2ncc[nH]2)cc1)Nc1cc(F)c(F)c(F)c1,7.25% (active)
8,COc1ccc(/C=C/C(=O)c2cc3c(N)c(C(=O)Nc4ccccc4)sc3nc2C)cc1,2.92% (active)
9,CCN(CC)c1ccc(/C=N/NC(=O)c2ccc(S(C)(=O)=O)cc2)c(O)c1,-18.5% (active)
10,C[C@H]1c2ccccc2CN1CCCOc1cc2c(cc1OCC1CC1)C1(CCCC1)C(N)=N2,31% (inactive)
11,COc1ccc2c(c1)nc(NNC(=O)c1cnccn1)c1cccn12,-6.85% (active)
12,O=C(/C=C/c1ccccc1)c1ccc(-n2cc(CN3CCN(c4cc5c(cc4F)c(=O)c(C(=O)O)cn5C4CC4)CC3)nn2)cc1,99.1% (inactive)
13,C[C@@H](C[C@H](CC1CC1)c1ccccc1)c1ccc2ccccc2c1,107% (inactive)
14,Cc1nc2c(=O)nc3s/c(=C\c4ccco4)c(=O)n3c2nc1C,98% (inactive)
15,Cc1ccc(S(=O)(=O)Nc2c(Br)cc(Br)cc2C(N)=O)cc1,83% (inactive)
16,CCCCCc1c(C)[nH]c(/C=C2\N=C(c3ccc[nH]3)C=C2OCc2ccccc2)c1C,-47.5% [100 µM] (active)
17,Oc1cccc2oc(=S)[nH]c12,121% (inactive)
18,COc1cc(/C=N\NC(=O)CN2CCN(c3cc4c(cc3F)c(=O)c(C(=O)N/N=C/c3cc(OC)c(OC)c(OC)c3)cn4C3CC3)CC2)cc(OC)c1OC,-10.2% (active)
19,O=c1[nH]c(-c2ccccn2)nc2sc3c(c12)CCCCCC3,10.9% (inactive)
20,O=C1c2ccccc2OC=C(c2ccccc2)N1CCCCNc1ccc(S(=O)(=O)Nc2ncccn2)cc1,73.1% (inactive)
21,O=C(N/N=C/c1ccc(Cl)cc1)c1[nH]c2ccc(Cl)cc2c1-c1ccccc1,13% (inactive)
22,COc1ccc(-c2nnc(NC(=O)CN3CCN(c4cc5c(cc4F)c(=O)c(C(=O)O)cn5C4CC4)CC3)s2)cc1OC,111% (inactive)
23,CC(=Nc1ccccc1)C1=C(O)C(Cc2cccc(F)c2)NC1=O (stereo not given),-15.2% (active)
24,COc1cc(/C=N/NC(=O)c2ccc(-n3cc(-c4ccccc4)nn3)cc2)cc(OC)c1OC,101% (inactive)
25,Cc1ccccc1NC(=O)c1sc2nc3c(cc2c1N)C(=O)CCC3,36% (inactive)
